In PubChem BioAssay AID430 (Sanford-Burnham Center for Chemical Genomics, 2006):
Hit rate of the full screen: of about 63,000 compounds, about 1,100 (1.7%) were called active. This is one part of a sample in which actives are shown more often than they occur. Entries with a potency or affinity are not part of this list. A number with no mark means an inactive call. No stated cut-off is given here; in the data, active means cytotoxicity above about 50%; inactive means the rest.

Assay: HPDE-C7 pancreatic duct cell viability loss – fluorescence, HTS (AID 430);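 further: cells exposed to compound for 48 hours before viability readout; 0% = vehicle and 100% = reference cytotoxic drug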
Settings: HPDE-C7 pancreatic duct cells viability, at 10 µM, active compounds read high
Work on `O=C(c1ccc(CS(=O)(=O)c2ccccc2)o1)N1CCC2(CC1)OCCO2` yielded a cytotoxicity of -2.7%.
Work on `COc1ccc2[nH]cc(CCN(C)C)c2c1` yielded a cytotoxicity of -6%.
With `Cc1nc2c(c(C)nn2-c2ccccc2)c(C)c1CCC(=O)N1CCC2(CC1)OCCO2` the cytotoxicity was -12.1%.
Work on `CCc1nc(N2CCNCC2)c(C#N)c2c1CSC(C)(C)C2` yielded a cytotoxicity of 37.6%.
With `O=C1CN=C(c2ccccc2)c2oc3ccc(Br)cc3c2N1` the cytotoxicity was -10.4%.
With `O=C(C(Cc1ccccc1)NS(=O)(=O)c1cccc2nsnc12)N1CCC2(CC1)OCCO2` (configuration not stated) the cytotoxicity was -4.1%.
For `CCC(=Nc1ccccc1NC(C)=O)c1c(O)n(C)c(=O)n(C)c1=O`, the cytotoxicity was 41.8%.
In the case of `O=c1c2ccccc2nc(-c2cccs2)n1-c1cnccn1`, the cytotoxicity is reported as 2.1%.
`CCCCOc1ccc(CN2CCN(CCO)CC2)cc1` gave a cytotoxicity of 23.7%.
`CSc1ccc(CNC2CN3CCC2CC3)cc1` (configuration not stated) gave a cytotoxicity of -5.8%.
With `COc1cccc(OC)c1C1=NCC(=O)Nc2c1oc1ccc(Br)cc21` the cytotoxicity was 72.5% (active).
In the case of `COc1ccc(C2NCc3ccc4c(c3-n3cccc32)OCO4)cc1OC` (configuration not stated), the cytotoxicity is reported as -0.1%.
Compound `O=c1[nH]c(=O)n(CCC2=CCCCC2)c(O)c1C=NCCCn1ccnc1` has a cytotoxicity of -30.8%.
Compound `O=C(O)C(O)(c1ccccc1)C1CCCC1` (configuration not stated) has a cytotoxicity of 13.6%.
`c1cc2n(c1)-c1c(ccc3c1OCO3)CNC2c1ccc2c(c1)OCO2` (configuration not stated) showed a cytotoxicity of 29.3%.
With `O=C(Cn1ncc2ccccc21)N1CCC2(CC1)OCCO2` the cytotoxicity was -19.4%.
With `COc1ccc(C(=O)C(C)(C)NO)cc1` the cytotoxicity was -9.5%.
`CN(C)CP(=O)(Nc1ccccc1)N(C)C` (configuration not stated) gave a cytotoxicity of -14.4%.
With `COc1ccc(C2NCc3ccc4c(c3-n3cccc32)OCO4)cc1O` (configuration not stated) the cytotoxicity was 63.9% (active).
With `O=C(c1cc(-c2cccnc2)nc2ccc(Cl)cc12)N1CCC2(CC1)OCCO2` the cytotoxicity was 4.7%.
With `CC(=NCc1cccnc1)c1c(O)n(Cc2ccccc2)c(=O)[nH]c1=O` the cytotoxicity was -13.3%.
In the case of `O=c1[nH]c(=O)n(C2CCCCCC2)c(O)c1C=NCCCN1CCOCC1`, the cytotoxicity is reported as 2.2%.
With `CCn1nc(-c2ccccc2)nc2c(=O)n(C)c(=O)nc1-2` the cytotoxicity was 119% (active).
`COc1cc(OC)c(OC)cc1CNC(C)C(O)c1ccccc1` (configuration not stated) showed a cytotoxicity of 2.2%.
With `O=c1c(C=NCCN2CCNCC2)c(O)n(C2CCCCC2)c(=O)n1C1CCCCC1` the cytotoxicity was 62.8% (active).
For `Cc1cc(NC(=O)COC(=O)c2c(C)nn(Cc3ccccc3Cl)c2Cl)no1`, the cytotoxicity was 3.7%.
In the case of `CCCCc1ccc2[nH]cc(CCN)c2c1`, the cytotoxicity is reported as 62.3% (active).
With `Fc1ccc2c(c1)nnn2C1CCN(Cc2nnnn2C2CCCCC2)CC1` the cytotoxicity was -8%.
For `C=CCn1c(O)c(C(C)=NCc2cccnc2)c(=O)[nH]c1=O`, the cytotoxicity was 8.9%.
Compound `CCc1nc2ccccc2c(=O)n1-c1cccc(OC)c1` has a cytotoxicity of 18.7%.
In the case of `O=c1[nH]c(=O)n(Cc2ccccc2)c(O)c1C=NCCN1CCNCC1`, the cytotoxicity is reported as -11.2%.
With `C[C@@]1(CO)[C@H](O)CC[C@@]2(C)[C@H]1CC[C@H]1C[C@@H]3C[C@@]12CC[C@]3(O)CO` the cytotoxicity was 82.5% (active).
In the case of `CCn1nc(-c2cccs2)nc2c(=O)n(C)c(=O)nc1-2`, the cytotoxicity is reported as 114% (active).
`NC(=O)C1(N2CCCCC2)CCN(Cc2ccccc2)CC1` showed a cytotoxicity of -8.8%.
Compound `NCCc1c[nH]c2ccc(F)cc12` has a cytotoxicity of -7.7%.
In the case of `Cc1cccc(OC(=O)N2CCOCC2)c1`, the cytotoxicity is reported as -0.2%.
In the case of `CCCCc1nc(N2CCNCC2)c(C#N)c2c1CSC(C)(C)C2`, the cytotoxicity is reported as 52.3% (active).
In the case of `O=C(COc1ccccc1)N1CCN(C/C=C/c2ccccc2)CC1`, the cytotoxicity is reported as 1.6%.
`CC(=O)C1=C(C)OC(N)=C(C(=O)OC(C)C)C12C(=O)Nc1ccccc12` (configuration not stated) showed a cytotoxicity of -8.9%.
With `O=C(Cc1ccccc1)OCCN1CCCCC1` the cytotoxicity was 0.7%.
`COC(=O)c1cc2c(s1)=NC=NP=2(N1CCOCC1)N1CCOCC1` gave a cytotoxicity of -14.1%.
Compound `O=C(CN1C(=O)CN=C(c2ccccc2Cl)c2cc(Cl)ccc21)NCc1ccco1` has a cytotoxicity of 2.5%.
